Results on 40 compounds are retold here after PubChem BioAssay (NCI).

Values joined by “and” are separate entries in the source; they are usually repeats but may differ in a detail not shown here. Equal entries are not always repeated. About 83,000 compounds went through this panel and 20% of them were active in at least one assay; those are over-represented in the sample as a whole.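 48-hour exposure, single concentration, 96-well plates; percent growth endpoint where 0 means no net growth. Active: below 10.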 Active and inactive are the calls of the source.

This assay deals with RPMI-8226 leukemia. Nature of the assay: NCI-60 one-dose screen, 48 h (100 = growth as untreated, 0 = no growth, -100 = all killed). To be noted: 10 µM unless noted. On the procedure:
Growth inhibition of the RPMI-8226 human tumor cell line is measured as a screen for anti-cancer activity. Cells are grown in 96 well plates and exposed to the test compound for 48 hours. Compounds are tested at a single concentration, which is 10^-5 M for most compounds. The reported endpoint is percent growth (GI% or GIPRCNT), where numbers from 0 - 100% represent growth inhibition, and numbers from -100% - 0 represent cell death. For example, a value of 40 represents 60% growth inhibition. A value of 0 means no net growth occurred over the course of the experiment. A value of -40 indicates 40% of cells at the beginning of the experiment died by the end of the experiment. A value of -100 means all cells are dead at the end of the experiment.
NCI-60 Human Tumor Cell Lines Screen was performed using the standard one-dose NCI protocol, which is described in more detail at https://dtp.cancer.gov/discovery_development/nci-60/default.htm.
Compounds with GIPRCNT values below 10 were considered active. Activity score was based on GIPRCNT using the following formula: […]
Score is 0 for GIPRCNT values of 100 or above, 50 for GIPRCNT values of 0, and 100 for GIPRCNT values of -100.
Consider `CCCCOCCOP(=O)(OCCOCCCC)OCCOCCCC`, for which the growth is 115% (inactive).
With `O=[N+]([O-])c1cc(Cl)c(Cl)c([N+](=O)[O-])c1Cl` the figure was 29.7% (inactive); with `CCCC(C)SP(=S)(SC(C)CCC)SC(C)CCC` (stereo not given), 105% (inactive); with `O=C1CN2CCC1CC2`, 109% (inactive).
As to `Cc1cc(N(CCCl)CCCl)ccc1C=Nc1ccc(-c2csc(-c3ccccc3)n2)cc1`, the growth was 77.3% (inactive).
`O=C(Cc1ccccc1)c1ccccc1`: the growth was 85.4% (inactive).
As to `C/C(=C\c1ccn(-c2ccc(N)c(C(F)(F)F)c2)n1)[C@@H]1C[C@@H]2O[C@]2(C)CCC[C@H](C)[C@H](O)[C@@H](C)C(=O)C(C)(C)[C@@H](O)CC(=O)O1`, the growth was 9.58% (active).
With `Nc1cccnc1` the figure was 105% (inactive).
In the case of `O=[N+]([O-])c1ccc(CI)cc1` it was 53.2% (inactive).
As for `O=C(O)CNCP(=O)(O)O`, the growth is 99.1% (inactive).
As for `C[C@]12CC[C@H](O)C[C@@H]1CC[C@@H]1[C@@H]2CC[C@]2(C)OC(=O)CC[C@@H]12`, the growth is 102% (inactive).
On to `CC(C)COC(=O)Cc1ccccc1`, for which the growth is 103% (inactive).
`N#CC(N)c1ccccc1` (stereo not given): the growth was 99% (inactive).
For `CCC1(NC(=O)c2cc(F)c(F)c(F)c2F)C(=O)NC(=O)N(C(C)C)C1=O` (stereo not given), the growth was 107% (inactive).
`O=[N+]([O-])c1ccc(P(=O)(O)O)cc1`: the growth was 108% (inactive).
On to `CCCn1cc2c3c(cccc31)[C@H]1C[C@@H](C)CN(C)[C@@H]1C2`, for which the growth is 48.4% (inactive).
`C[C@]12CC[C@@H](OC(=O)N(CCCl)N=O)C[C@@H]1CC[C@@H]1[C@@H]2CC[C@]2(C)C(=O)CC[C@@H]12`: the growth was 21.7% (inactive).
For the compound `C=CC[PH+](c1ccccc1)c1ccccc1.C=CC[PH+](c1ccccc1)c1ccccc1.[Pt+2].[S-]c1ncccn1.[S-]c1ncccn1`, the growth is 0.618% (active).
Take `CCN1C(=O)CC(=O)N(CC)C1=S`: the growth was 104% (inactive).
For the compound `CC[C@@H](C)C(=O)O[C@H]1[C@H](O)[C@H]2[C@@H](CN3C[C@@H](C)CC[C@H]3[C@@]2(C)O)[C@@H]2C[C@]34O[C@]5(O)[C@@H](OC(=O)[C@@](C)(O)CC)CC[C@@]3(C)[C@@H]5[C@@H](OC(C)=O)[C@@H](OC(C)=O)[C@H]4[C@@]21O`, the growth is 94.1% (inactive).
As for `CC1(C)C2CCC1(CS(=O)(=O)O)C(=O)C2` (stereo not given), the growth is 91.4% (inactive).
With `Cc1cc[c-]cc1.Fc1c[c-]c(-c2ccccn2)c(F)c1.N#CCC[PH+](CCC#N)c1ccccc1.[Pt+2]`, the growth was 14.6% (inactive).
For the compound `O=Cc1cn(Cc2ccccc2)c2ccccc12`, the growth is 61.2% (inactive).
As for `C=CCOC(=O)C(Br)CC` (stereo not given), the growth was 112% (inactive).
With `CCOP(=O)(NC)OCC` the figure was 92.8% (inactive).
`C[C@]12CCc3sc(Nc4ccc(F)cc4)nc3C1=CC[C@@H]1[C@@H]2CC[C@]2(C)C(=O)CC[C@@H]12`: the growth is 2.21% (active).
In the case of `C[C@]12CC[C@H]3[C@@H](C[C@@H]4SC(Nc5ccccc5)=N[C@@]45C/C(=N/O)CC[C@]35C)[C@@H]1CCC2=O`, the growth is -1.41% (active).
In the case of `CC1(C)N(Nc2ccccc2)C(=O)C2CCCN21` (stereo not given), the growth was 13.7% (inactive).
As for `Cc1nnc([S-])o1.[Au+].c1ccc([PH+](c2ccccc2)c2ccccc2)cc1`, the growth is 17.2% (inactive).
`C[N+]1(C)CCCC1c1cccnc1` (stereo not given): the growth is 99.4% (inactive).
As to `CC1(C)N=C(N)N=C(N)N1c1ccc(CCC(=O)Nc2ccc(S(=O)(=O)F)cc2)cc1`, the growth is 34.4% (inactive).
With `C[C@]12CCC3[C@@H](C[C@@H]4SC(Nc5ccccc5)=N[C@@]45CC(=O)CC[C@]35C)[C@@H]1CCC2=O` (stereo not given in full) the figure was -14.8% (active).
In the case of `C/C(=C\c1ccn(-c2ccc(N)cc2F)n1)[C@@H]1C[C@@H]2O[C@]2(C)CCC[C@H](C)[C@H](O)[C@@H](C)C(=O)C(C)(C)[C@@H](O)CC(=O)O1` it was 7.57% (active); in that of `CO[C@@H]([CH2][Hg][O]C(=O)c1ccccc1)[C@@H]([CH2][Hg][O]C(=O)c1ccccc1)OC`, 92.2% (inactive).
In the case of `O=C(O)C(Br)CBr` (stereo not given) it was 103% (inactive).
Turning to `CSc1cc(/C=C(\C)[C@@H]2C[C@@H]3O[C@]3(C)CCC[C@H](C)[C@H](O)[C@@H](C)C(=O)C(C)(C)[C@@H](O)CC(=O)O2)n(CCNC(=O)OC(C)(C)C)n1`, the growth is 29.7% (inactive).
For the compound `CC/C(Cc1ccccc1)=C(\c1ccc(OCCN2CCCC2)cc1)c1ccc(OC(=O)NCc2ccccc2)cc1`, the growth is -6.25% (active).
As to `O=C(NC1=NCC[Se]1)c1ccccc1O`, the growth was 64.8% (inactive).
As to `O=[N+]([O-])c1cc(Cl)c(Cl)cc1Cl`, the growth is 97.4% (inactive) and 112% (inactive).
Consider `O=C(NC(Cl)=C(Cl)Cl)P(=O)(c1ccccc1)c1ccccc1`, for which the growth is 101% (inactive).
